Most compounds without a hit are left out; they make up all but 4.6% or so of the library.
Vaccinia mCherry = inhibitors of vaccinia virus infection (mCherry reporter signal) | Vaccinia virus mCherry reporter infection, fluorescence | Potency, µM (top dose mostly 36.5 µM), inactives show top-dose activity change, negative = inhibition, most hits filed as inhibitors | 0.63% of 310,000 active | AID 720579; calls by dose curve; tested in A549 cells; also: nearly all actives have a fitted effect of over 35% in size
LASV entry inh = blocks Lassa virus binding to or entry into cells | Potency, µM (titrated, usually from 37.9 µM), for the others: at the top dose activity change, negative = inhibition, hits mostly inhibitors | Lassa virus pseudotype entry inhibition, cell reporter | AID 540256 | 1.2% of 300,000 active; calls by dose curve; tested in HEK293 cells; also: nearly all actives have a fitted effect of over 50% in size
VACV Venus inh = vaccinia inhibition (Venus reporter); Vaccinia virus Venus reporter expression, fluorescence; Potency, µM (highest dose often 36.5 µM), inactives show top-dose activity change, negative = inhibition, most hits filed as inhibitors; 0.46% of 330,000 active; calls by dose curve; tested in A549 cells; also: nearly all actives have a fitted effect of over 30% in size
HCV inhibitor = HCV inhibition; Potency, µM (series often up to 41.8 µM), for the others: at the top dose activity change, negative = inhibition, actives largely listed as inhibitors; 3.4% of 340,000 active; Huh7.5.1 HCVcc-Cre infection, luciferase reporter, 44 h; AID 651820; active = well fitted inhibition curve with a large enough effect; inconclusive = small, poorly fitted or top-dose-only effect, or another doubt; inactive = no such curve, though single readings can be large or run the other way
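Infectious HCV cell culture screen: compound-treated cells (1,000/well, pre-plated 4 h) are infected with HCVcc-Cre at roughly 0.5 moi and grown 44 h. Infection is quantified by luciferase signal after 15 min substrate incubation at room temperature.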
Marburg entry inh = Marburg virus entry inhibition | Marburg virus pseudotyped entry inhibition, cell reporter | Potency, µM (doses to about 37.8 µM), for inactives: top-dose activity change, negative = inhibition, actives largely listed as inhibitors | 1.8% of 300,000 active | AID 540276; calls by dose curve; tested in HEK293 cells
* = called active by the depositor; ! = repeats disagree; [ ] = remark or other dose. % is scaled to controls: 0 for no effect and ±100 for the full control effect; potency is read from the fitted curve at half-maximal effect.

How did Cc1c(C(=O)N(C)C)sc2c1c(=O)n(-c1ccc(Cl)c(Cl)c1)c(=O)n2Cc1ccc(F)cc1 do in these assays?
Vaccinia mCherry: -11%; LASV entry inh: -2%[46.1 µM]; VACV Venus inh: -17%

What do the screens show for `CC(=O)Nc1ccc(S(=O)(=O)Nc2cccc3cccnc23)cc1`?
Vaccinia mCherry: -1%; VACV Venus inh: -1%; HCV inhibitor: -22%; Marburg entry inh: -9%[46.1 µM]

What do the screens show for `COc1ccc(-c2n[nH]c3c2cnc2ccc(F)cc23)cc1`?
Vaccinia mCherry: -7%; LASV entry inh: inconclusive; VACV Venus inh: -5%

What do the screens show for `CCOC(=O)c1ccc(N=c2sc(C(=O)OC)cc(=O)n2Cc2ccco2)cc1`?
Vaccinia mCherry: inactive; LASV entry inh: inconclusive; VACV Venus inh: -7%; HCV inhibitor: 22µM*; Marburg entry inh: inconclusive

How did COc1ccc(NC(=O)C(NS(=O)(=O)c2cccc3nsnc23)C(C)C)cc1OC (stereo unspecified) do in these assays?
Vaccinia mCherry: -16%; LASV entry inh: 13%[46.1 µM]; VACV Venus inh: -3%; Marburg entry inh: inconclusive

Results for COCC(C)N1C(=O)Cc2c1nc(N)c1c(N)nc(N3CCN(c4ccccc4F)CC3)c(C#N)c21 (stereo unspecified) ?
Vaccinia mCherry: inconclusive; LASV entry inh: inconclusive; VACV Venus inh: -2%; HCV inhibitor: inconclusive; Marburg entry inh: 16µM*

What do the screens show for `COc1ccc(/C=N/Nc2nccnc2Cl)c(OC)c1`?
Vaccinia mCherry: -5%; LASV entry inh: inconclusive; VACV Venus inh: -1%; HCV inhibitor: -30%; Marburg entry inh: 21%[46.1 µM]

How did Cc1ccc(Cl)cc1NC(=O)NCc1cccnc1 do in these assays?
Vaccinia mCherry: -14%; LASV entry inh: 7%[46.1 µM]; VACV Venus inh: -9%; HCV inhibitor: -2%; Marburg entry inh: inconclusive

Results for Cc1cc2c(NCc3ccccc3)ncnc2s1 ?
Vaccinia mCherry: -12%; LASV entry inh: 9%[46.1 µM]; VACV Venus inh: -17%; HCV inhibitor: 7.9µM*; Marburg entry inh: inconclusive

What do the screens show for `COc1ccc(CCNC(=O)C2CCCN(Cc3nc(-c4ccccc4C)oc3C)C2)cc1OC` (stereo unspecified)?
LASV entry inh: -26%; HCV inhibitor: inconclusive; Marburg entry inh: inconclusive

How did CCOC(=O)C1=C(CN2CCCCC2)NC(=O)NC1c1cc(C)ccc1C (stereo unspecified) do in these assays?
Vaccinia mCherry: -12%; LASV entry inh: -25%[46.1 µM]; VACV Venus inh: -9%; Marburg entry inh: 9.2µM*

Results for CC(=O)N1CCc2ccc(S(=O)(=O)N3CCc4ccccc43)cc21 ?
HCV inhibitor: 22µM*

What do the screens show for `O=C(c1ccc(Cl)c(S(=O)(=O)NCc2ccco2)c1)N1CCN(c2ccccc2F)CC1`?
Vaccinia mCherry: -24%; LASV entry inh: inconclusive; VACV Venus inh: inconclusive; HCV inhibitor: -45%; Marburg entry inh: inconclusive

Results for CCc1ccc(-c2nc(CN3CCCC(C(=O)NCCc4ccc(OC)c(OC)c4)C3)c(C)o2)cc1 (stereo unspecified) ?
LASV entry inh: inconclusive; HCV inhibitor: 8.9µM*; Marburg entry inh: inconclusive

Results for CCOc1ccc(NC(=O)Cn2c(=O)n(-c3cccc(Cl)c3)c(=O)c3c2c2cc(C)ccc2n3C)cc1 ?
Vaccinia mCherry: -3%; LASV entry inh: 23%[46.1 µM]; VACV Venus inh: -7%; Marburg entry inh: -9%[46.1 µM]

Results for CCO[C@H]1OC(C(=O)N2CCN(C)CC2)=C[C@@H](c2coc3ccccc3c2=O)[C@@H]1CCCO ?
Vaccinia mCherry: inactive; VACV Venus inh: -6%; HCV inhibitor: 8%

How did O=C(c1cccs1)N1C[C@@H](n2cc(C3CC3)nn2)[C@@H](O)C[C@@H]1c1ccc(Cl)cc1 do in these assays?
LASV entry inh: 8%[46.1 µM]

What do the screens show for `COC(=O)c1ccc(S(=O)(=O)NCCSc2nnc3c4ccccc4n(C)c3n2)cc1`?
LASV entry inh: 1%; HCV inhibitor: 10µM*; Marburg entry inh: inconclusive

What do the screens show for `COc1cc2nc(Nc3cccc(F)c3)nc(N)c2cc1OC`?
Vaccinia mCherry: inconclusive; LASV entry inh: inconclusive; VACV Venus inh: inconclusive; HCV inhibitor: -10%; Marburg entry inh: inconclusive

What do the screens show for `Nc1ccc(S(=O)(=O)N2CCCc3ccccc32)cc1`?
Vaccinia mCherry: 6%; VACV Venus inh: -1%; HCV inhibitor: -12%; Marburg entry inh: 0%

Results for COc1ccc(Nc2nc(N)c3cc(OC)c(OC)cc3n2)cc1 ?
Vaccinia mCherry: -16%[7.34 µM]; LASV entry inh: 19%[46.1 µM]; VACV Venus inh: -9%[7.34 µM]; Marburg entry inh: 11µM*

How did O=C(N/N=C/c1ccc[nH]1)c1cccc(Br)c1 do in these assays?
Vaccinia mCherry: inconclusive; LASV entry inh: inconclusive; VACV Venus inh: -22%; HCV inhibitor: 4.5µM*; Marburg entry inh: inconclusive

How did COc1cnc(-c2ccccc2)nc1Sc1ccccc1 do in these assays?
Vaccinia mCherry: -7%; LASV entry inh: 20%; VACV Venus inh: 1%; HCV inhibitor: 13µM*; Marburg entry inh: inconclusive

Results for COc1cc(-c2c(OC)cccc2OC)cc2c1OCCN(C(=O)CCC(=O)c1ccc(F)cc1)C2 ?
Vaccinia mCherry: -2%; VACV Venus inh: 17%

How did Cc1cccc(OCC(O)CN2CC2)c1 (stereo unspecified) do in these assays?
Vaccinia mCherry: -1%; VACV Venus inh: -14%

How did Cc1nc(NCc2cccnc2)c2c3c(sc2n1)CCCC3 do in these assays?
Vaccinia mCherry: -12%; LASV entry inh: -25%[46.1 µM]; VACV Venus inh: -9%; HCV inhibitor: 7.1µM*; Marburg entry inh: inconclusive

How did O=C1CN(C(=O)c2ccc(S(=O)(=O)N3CCCC3)cc2)C(c2ccc(F)cc2)c2cc(Br)ccc2N1 (stereo unspecified) do in these assays?
Vaccinia mCherry: -22%; LASV entry inh: inconclusive; VACV Venus inh: -11%; Marburg entry inh: inconclusive

What do the screens show for `CCC(=O)c1ccc(OCc2ccccc2)c(OC)c1`?
Vaccinia mCherry: -20%; LASV entry inh: inconclusive; VACV Venus inh: -14%; HCV inhibitor: inconclusive; Marburg entry inh: inconclusive

What do the screens show for `Cc1oc2ncnc(N3CCCCC3)c2c1C(=O)NCC1CCN(Cc2ccccc2F)CC1`?
Vaccinia mCherry: -11%; LASV entry inh: 16%[46.1 µM]; VACV Venus inh: 0%

How did CCOc1ccc(Nc2cc(C)nc3c(C)cccc23)cc1 do in these assays?
Vaccinia mCherry: -19%; LASV entry inh: -29%; VACV Venus inh: -17%; HCV inhibitor: inconclusive; Marburg entry inh: 0.89µM*

Results for C[C@H](CO)N1C[C@H](C)[C@@H](CN(C)Cc2ccc(-c3ccccc3)cc2)Oc2c(NC(=O)c3ccncc3)cccc2C1=O ?
Vaccinia mCherry: -2%; VACV Venus inh: inconclusive; HCV inhibitor: 10µM*

High-throughput results as filed in PubChem BioAssay.
